# Reference: ChEMBL document CHEMBL3433997, “St. Jude Leishmania screening dataset” (2016)
# Target: Solute carrier family 2, facilitated glucose transporter member 1 (Homo sapiens) (UniProt P11166)
# Experiment: ST_JUDE_LEISH: Cytotoxicity at 2uM final concentration against transgenic Leishmania Mexicana promastigotes LmGLUT1 that are glucose transport deficient and complemented with the human glucose transporter GLUT1. Activity is measured by DNA content using SYBR green in vitro
# Format: functional
# Solute carrier family 2, facilitated glucose transporter member 1 (Homo sapiens), sequence (P11166 whole entry): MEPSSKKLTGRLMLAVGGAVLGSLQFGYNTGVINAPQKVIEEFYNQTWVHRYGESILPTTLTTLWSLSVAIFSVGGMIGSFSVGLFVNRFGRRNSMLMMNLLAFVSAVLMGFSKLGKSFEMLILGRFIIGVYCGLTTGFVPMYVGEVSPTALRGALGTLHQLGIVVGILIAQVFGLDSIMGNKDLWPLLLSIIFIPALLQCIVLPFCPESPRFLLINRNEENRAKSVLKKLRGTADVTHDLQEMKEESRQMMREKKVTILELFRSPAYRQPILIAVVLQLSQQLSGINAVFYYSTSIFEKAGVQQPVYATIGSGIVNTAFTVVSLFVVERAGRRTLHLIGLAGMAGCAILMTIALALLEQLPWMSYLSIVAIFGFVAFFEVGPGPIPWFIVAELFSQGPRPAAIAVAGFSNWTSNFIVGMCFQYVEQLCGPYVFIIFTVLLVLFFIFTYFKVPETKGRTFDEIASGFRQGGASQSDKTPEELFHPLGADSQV
row,Compound,inhibition [%]
1,Cn1ccnc1S(=O)(=O)CCNCc1ccc(-c2ccc3ncnc(Nc4ccc(OCc5cccc(F)c5)c(Cl)c4)c3c2)o1,3.08
2,CCOc1ccc(CCCON2C(=N)N=C(N)NC2(C)C)cc1,9.39
3,O=C(NCC1CCN(Cc2ccsc2)C1)c1cc(-c2cccc(C(F)(F)F)c2)cs1 (stereo not given),1.96
4,COc1ccc2nccc([C@@H](O)CN3CCC(NCc4ccc5c(n4)NCCC5)CC3)c2c1,6.88
5,CCCOc1ccc(NC(=O)c2cccs2)cc1Cl,10
6,CCCc1cc(Cc2cnc(N)nc2N)cc(CCC)c1OCCCCC(=O)OCC,6.48
7,CC(=O)Nc1ccc(CN2CCC(NC(=O)c3ccc(-c4ccc(N(C)C)cc4)s3)CC2)cc1,2.06
8,Cc1cc2c(/C=C/C(=O)NC3CCC(CCN4CCc5ccc(C#N)cc5CC4)CC3)cccc2[nH]1 (stereo not given),4
9,O=C(Nc1cccc(-c2cccc(-c3nc4ccccc4[nH]3)c2)c1)c1cccnc1,2.95
10,COc1ccc2nccc(N3CCC(NCCNS(=O)(=O)c4ccc5c(c4)NC(=O)CS5)C3)c2n1 (stereo not given),-1.11
11,Cc1nnc2c(NC(=O)NC3CCCC3)cc3cc(-c4ccc(CN(C)C)cc4)ccc3n12,0.94
12,c1cc(Nc2nc(-c3ccc(-c4csc(Nc5ccncc5)n4)cc3)cs2)ccn1,-1.93
13,CN(C)c1cc(C(=O)N[C@@H](Cc2ccccc2)[C@H](O)CNC2CCCCC2)cc2[nH]ccc12,5.43
14,Cc1cccc(CNc2nc(C)cc(NCCC(=O)NCc3cccc(F)c3)n2)c1,7.68
15,O=C1Nc2ccc3ncccc3c2/C1=C/Nc1ccc(N2CCN(CCO)CC2)cc1,2.74
16,NC(=O)c1ccccc1OCC(=O)Nc1cccc(-c2ccc(-c3nc4cc(C(F)(F)F)ccc4[nH]3)cc2)c1,4.44
17,CC(C)c1cccc(C(C)C)c1NC(=O)NNC(=O)c1ccc(CCN2CCC(c3nc(COCC(F)(F)F)c(-c4ccc(F)cc4)o3)CC2)cc1,10.8
18,Cc1ccc(NC(=O)c2ccc(CN3CCCN(CC4CCCCC4)CC3)cc2)cc1C,7.66
19,CC(C)c1ccc(NC(=O)c2ccc(CN3CCCN(Cc4cccc(O)c4)CC3)cc2)cc1,2.95
20,COc1cccc(-c2cnc(N)c(-c3nc4ccc(F)cc4[nH]3)c2)c1,5.87

row,Compound,inhibition [%]
1,CC(=O)Nc1cccc(C(=O)Nc2ccc(-c3cccc(-c4nc5cc(C(F)(F)F)ccc5[nH]4)c3)cc2)c1,2.13
2,O=C(C=Cc1ccc(Cl)c(Cl)c1)NCCCCCN1CCC(CCCNC(=O)c2sc3ccccc3c2Cl)CC1,2.7
3,O=C(/C=C/c1ccc(-c2ccccc2)cc1)NCCCCCN1CCC(c2c[nH]c3ccccc23)CC1,0.3
4,Cc1cccc2nc(-c3cccc(-c4cccc(NC(=O)CNC(=O)c5ccc(O)cc5)c4)c3)[nH]c12,0.25
5,OC(c1ccc2ccccc2c1)C1CN(CCc2ccccc2)CCC1(O)c1ccccc1 (stereo not given),0.49
6,Cc1nc(C)c(-c2ccc(Oc3ccc([S+](C)[O-])cc3)cc2)c(O)c1Br (stereo not given),3.66
7,Brc1ccc(Nc2nc(NCC3CCCO3)c3ccccc3n2)cc1 (stereo not given),24.2
8,Cc1n[nH]c(C)c1C1CCN(CC2CCC(NC(=O)/C=C/c3ccc(Cl)c(Cl)c3)CC2)CC1 (stereo not given),4.43
9,COC(=O)c1cccc(NC(=O)NC2CCN(c3ccnc(Nc4ccc(F)cc4)n3)C2)c1 (stereo not given),2.08
10,Cc1cc(N[C@@H](Cc2ccccc2)C(=O)NCc2cccs2)nc(NCCc2ccc(F)cc2)n1,8.62
11,COc1ccc(CCCCN2C(=O)C(c3ccccc3)(c3ccccc3)N=C2N)cc1,3.36
12,Fc1cc(Cl)ccc1Nc1ccnc2cc(-c3scnc3CNCCN3CCOCC3)ccc12,2.02
13,COC(=O)c1ccc(Nc2nccc(Nc3ccc(Oc4ccccc4)cc3)n2)cc1,5.22
14,OCCN1CCN(Cc2cccc(-c3ccc(-c4nc5cc(C(F)(F)F)ccc5[nH]4)s3)c2)CC1,2.38
15,CCOC(=O)C1=C(C)N=c2sc(=Cc3ccccc3O)c(=O)n2C1c1ccc(OC)c2ccccc12 (stereo not given),-1.25
16,c1cc(CNC2Cc3ccccc3C2)cc(-c2cnc(N3CCNCC3)nc2)c1,0.76
17,COc1ccc(C(=O)Nc2nonc2-c2ccc(OC)c(OC)c2)cc1Cl,-0.82
18,CC1CN(c2ccnc3ccc(Sc4ccc(Oc5ccccc5)cc4)cc23)CC(C)N1 (stereo not given),0.07
19,O=C(NCc1ccccc1)Nc1ccc(-c2ccc(-c3nc4cc(C(F)(F)F)ccc4[nH]3)cc2)cc1,2.91
20,COc1ccc(N2CCN(c3nc(Nc4ccc(NC(C)=O)cc4)nc(N4CCCC4)n3)CC2)cc1,0.68
